# Compound activity (PubChem)
# Only some compounds are listed: those with a hit (about 1.3% of all), similar ones and a draw of the others.
# 14-3-3 Bad inh = inhibitors of 14-3-3 zeta/Bad binding, primary screen, biochemical, TR-FRET, bovine 14-3-3 zeta; 14-3-3 protein zeta/delta (Bos taurus), P63103; TR-FRET 14-3-3zeta/Dy647-pBad peptide displacement, 1 h; AID 781, 2007; hit rate 0.71% among 220,000; inhibition, % at 21.7 µM;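 active means inhibition above about 70%, limit read from the data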;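 further: 0% = full 14-3-3 plus peptide FRET controls and 100% = background without 14-3-3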
# Target sequence (P63103 whole entry, looked up): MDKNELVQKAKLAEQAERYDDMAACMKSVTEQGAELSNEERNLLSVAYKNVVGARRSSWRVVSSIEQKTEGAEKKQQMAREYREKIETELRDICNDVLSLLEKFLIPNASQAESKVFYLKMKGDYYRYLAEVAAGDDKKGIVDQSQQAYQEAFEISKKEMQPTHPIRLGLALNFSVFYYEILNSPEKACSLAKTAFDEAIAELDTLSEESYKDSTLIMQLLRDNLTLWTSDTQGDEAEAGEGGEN
# eIF4E-4G inh = eIF4E–eIF4G protein interaction inhibitors, primary screen, biochemical, uHTS, TR-FRET, eIF4GI fragment. Eukaryotic translation initiation factor 4E (Mus musculus) + Eukaryotic translation …. inhibition, % at 21.7 µM. TR-FRET eIF4E-eIF4GI(517-606) binding, 2 h. AID 782, 2007. hit rate 0.37% among 220,000;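 further: 0% = full FRET control wells and 100% = background wells lacking eIF4GI fragment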
# NCF1 inh = p47phox/p22phox peptide binding inhibitors, primary screen, biochemical, uHTS, NADPH oxidase regulatory subunit; Neutrophil cytosol factor 1 (Homo sapiens), P14598; hit rate 0.53% among 220,000; AID 1274, 2008; inhibition, % at 24.7 µM; fluorescence polarization, 2 h;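 further: 0% = p47phox with labelled peptide and 100% = labelled peptide alone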
# SUMO HTRF inh = inhibitors of in vitro SUMOylation cascade, primary screen, biochemical, HTRF, uHTS | AID 2006, 2009 | HTRF SUMOylation assay, SAE1/SAE2 + UBC9 | SUMO-conjugating enzyme UBC9 (Homo sapiens), P63279 | inhibition, % at 35 µM | hit rate 0.36% among 290,000; in the data active means inhibition above about 50%, passing the limit was not always enough
# Target sequence (P63279 whole entry, looked up): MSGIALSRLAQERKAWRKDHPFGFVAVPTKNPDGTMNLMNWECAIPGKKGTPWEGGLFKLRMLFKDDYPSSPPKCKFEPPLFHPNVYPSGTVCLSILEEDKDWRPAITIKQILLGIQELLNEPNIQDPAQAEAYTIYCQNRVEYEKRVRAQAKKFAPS
# Active calls of the source: *; nt = no result given; [ ] = another dose, or the depositor's remark.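 How the source made its calls, unless noted: active means inhibition above about 30% (limit read from the data); inactive means the rest.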
SMILES,14-3-3 Bad inh,eIF4E-4G inh,NCF1 inh,SUMO HTRF inh
CCOc1ccc(CC(=NCCO)C2=C(O)CC(C)(C)CC2=O)cc1OCC,-15,11,-7,4
O=C(CCCCCN1C(=O)c2ccccc2C1=O)NCc1ccccn1,77*,11,0,-2
N#Cc1cn(OCc2ccccc2)c(=O)[nH]c1=O,4,-4,-12,17
COCCn1nnnc1C(c1ccc(OC)c(OC)c1)N1CCN(c2nc3ccccc3s2)CC1 (configuration not stated),nt,nt,nt,24
CCOC(=O)C1(Cc2cccc(OC)c2)CCCN(Cc2cc(C(C)C)n[nH]2)C1 (configuration not stated),-6,1,-3,5
Cc1cccc(N2CCN(Cc3ccoc3)CC2)c1C,74*,5,-4,25
Clc1ccccc1-c1nc2nc3ccccc3nc2n1-c1ccc2c(c1)OCO2,-3,3,174*,12
C/C(=N\O)C1CCCCC1,2,0,-13,11
Cc1ccccc1-c1nc2cc(N)ccc2o1,-7,-2,-12,65*
N#C/C(=C\C1=C(N2CCOCC2)C(=C\c2ccc(Cl)cc2)/CC1)C(=O)Nc1ccccc1F,73*[fluorescence artefact?],7,-254,2
CC(C)N(CCNC(=O)c1oc(=O)c2ccccc2c1-c1ccccc1)Cc1ccco1,-6,-3,5,14
Cc1[nH]c(=S)c(C#N)c(-c2ccccc2)c1C(=O)Nc1ccccc1,-3,32*,-10,25
Cn1ccnc1SCC(=O)N1CCN(S(=O)(=O)c2ccccc2)CC1,-6,1,-1,6
C=CCc1cc(C)ccc1OCCn1ccnc1,72*,-16,-12,27
CC1(O)N(CCC(=O)Nc2cccc(F)c2)C(=O)OC12CCCCC2 (configuration not stated),5,-1,8,-12
O=C1/C(=C\c2cc(Br)cc(Br)c2O)SC(=S)N1Cc1ccccc1,nt,nt,nt,59*
Cc1nc(Nc2ccc3c(c2)OCCO3)c2oc3ccccc3c2n1,73*,-4,-27,26
CC(=O)Oc1ccccc1C(=O)Nc1ccccc1C(=O)N1CCCCC1,nt,nt,nt,0
Cc1ccc(N2CC3=C(C2=O)C(c2ccccc2)NC(=O)N3C)cc1 (configuration not stated),0,3,6,23
Cn1nccc1NC(=O)Nc1cccc(Cl)c1,0,-4,-9,59*
COc1ccc2cc(C)c3nnc(SCC(=O)Nc4nc(-c5ccc(F)cc5)cs4)n3c2c1,86*,3,23,-4
O=C(NCCCO)Nc1ccc2nc(-c3ccco3)c(-c3ccco3)nc2c1,28,48*,-76,93*
Cc1cccc(Cn2ccc(NC(=O)c3ccc4c(c3)OCO4)n2)c1,7,3,-1,5
O=C(C1=C[C@H](c2ccccc2)C[C@H](OCc2ccc(CO)cc2)O1)N1CCCCCCC1,6,0,nt,-4
COc1ccc(Cc2nc(C(=O)NCc3ccccc3OC)cs2)cc1,14,4,31*,5
SMILES,14-3-3 Bad inh,eIF4E-4G inh,NCF1 inh,SUMO HTRF inh
O=C(O)CCC(=O)Nc1ccc(C(=O)N2CCCCC2)cc1,-8,-4,-12,16
C#CCOCCOCCOCCNc1nc(N2CCN(C(=O)[C@H]([C@@H](C)CC)n3cc([C@@H](N)CC(C)C)nn3)CC2)nc(N2CCN(C(=O)[C@H](Cc3cc4ccccc4[nH]3)n3cc([C@@H](N)Cc4ccc(O)cc4)nn3)CC2)n1,13,0,53*,-8
COc1cc(CCC(=O)Nc2ccc(C)c(S(=O)(=O)N(C)C)c2)cc(OC)c1OC,-12,-3,-4,-8
Cc1ccccc1CN1C(=O)c2ccccc2Sc2ccc(C(=O)NCCN3CCOCC3)cc21,nt,nt,nt,13
COc1cc(/C=N/Nc2nc(-c3ccc(S(=O)(=O)N(C)C)cc3)cs2)ccc1O,5,44*,-13,6
COc1ccc2[nH]c(=O)c(CN(Cc3cccs3)C(=S)NCC3CCCO3)cc2c1 (configuration not stated),2,71*,-10,-7
O=c1[nH]nc(-c2ccc(F)cc2)cc1Cc1ccc(F)cc1,2,0,37*,15
NC(=S)n1[nH]c(-c2ccc([N+](=O)[O-])cc2)c(N=Nc2cccc(Cl)c2)c1=O,88*,27,7,nt
COc1ccc(-n2cc(CNC3CCC(O)CC3)c(-c3cccc(F)c3)n2)cc1 (configuration not stated),9,-2,-7,20
O=C(CC1C(=O)NCCN1Cc1c(F)cccc1Cl)NCCCn1ccnc1 (configuration not stated),-18,-2,-4,5
Cc1cccc(CCNC(=O)c2cccc(NC3=NC4CS(=O)(=O)CC4S3)c2)c1 (configuration not stated),nt,nt,nt,2
CCOC(=O)c1c(C=O)c2sc(C)cc2n1C,0,-2,-4,33
COc1ccccc1OC1=NS(=O)(=O)c2ccccc21,85*,22,-4,8
O=C(NCc1cccnc1)c1cc(-c2cccs2)on1,4,-2,138*,12
COC(=O)C(=C/C(C)=C/c1cccnc1)C(=O)OC,-9,-2,5,24
O=C(N/N=C/c1ccccc1O)c1cc(=O)[nH]c2ccccc12,-30,40*[fluorescence artefact?],0,15
COc1ccc(NC(=S)Nc2cccc3cnccc23)cc1,-3,0,-6,94*
O=C(CNCCC1=CCCCC1)Nc1ccccc1N1CCCCC1,44,-1,-13,-5
COc1ccc(-n2c(SCC(=O)N3CCc4ccccc43)nnc2-c2c[nH]c3ccccc23)cc1,78*,9,52*,2
COc1cccc2cc(C(=O)NNC(=O)c3ccc(Br)cc3)c(=O)oc12,59,14,37*,6
Nc1cc2nn(-c3ccccc3)nc2cc1Cl,-10,6,-7,78*
Cc1ccc(N(CC(=O)NCc2ccccc2)C(=O)CCC(=O)Nc2ccccn2)cc1C,nt,nt,nt,-16
COc1ccc(-c2nnn(CC(=O)N(Cc3ccccc3Cl)C(C(=O)NCC3CCCO3)c3ccco3)n2)cc1OC (configuration not stated),-7,-14,-12,4
CC(N=C1NC(C)(C)Cc2ccccc21)C(=O)O (configuration not stated),91*,4,2,-14
CN(CC(=O)Nc1ccc(F)cc1)C(=O)COc1ccc(C(=O)c2ccccc2)cc1,3,4,-20,-4
Nc1ccc2nc3c(=O)n(C4CCCCC4)c(=O)[nH]c3nc2c1,-3,6,-15,61*
CCN(CC)c1ccc(/C=C2\CCC(/C=C(\C#N)C(=O)Nc3ccccc3F)=C2N2CCOCC2)cc1,-2,1,120*,6
Cc1cccc(C)c1OCC(=O)N=Nc1c(O)[nH]c2ccc(Br)cc12,-10,-26,-5,59*
CCOC(=O)c1c(C)[nH]c(C(=O)CSc2nnc(Nc3ccccc3F)s2)c1C,11,1,28,17
